Source: PubChem BioAssay AID463115 (University of Pittsburgh Molecular Library Screening Center, 2010)
Among all 220,000 compounds or so, about 130 (0.059%) were called active. Cut-off read from the data, not from the text of the source: active = inhibition above about 25%; inactive = the rest. The sample as a whole holds a higher share of actives than the screen did.

target: Furin (Homo sapiens) (UniProt P09958); assay: furin protease activity blockers – biochemical, fluorescence intensity, primary screen (AID 463115); conditions: purified furin, fluorogenic substrate cleavage, stronger effect = higher value; at 30 µM unless noted
Sequence (P09958 108-714 limits assumed): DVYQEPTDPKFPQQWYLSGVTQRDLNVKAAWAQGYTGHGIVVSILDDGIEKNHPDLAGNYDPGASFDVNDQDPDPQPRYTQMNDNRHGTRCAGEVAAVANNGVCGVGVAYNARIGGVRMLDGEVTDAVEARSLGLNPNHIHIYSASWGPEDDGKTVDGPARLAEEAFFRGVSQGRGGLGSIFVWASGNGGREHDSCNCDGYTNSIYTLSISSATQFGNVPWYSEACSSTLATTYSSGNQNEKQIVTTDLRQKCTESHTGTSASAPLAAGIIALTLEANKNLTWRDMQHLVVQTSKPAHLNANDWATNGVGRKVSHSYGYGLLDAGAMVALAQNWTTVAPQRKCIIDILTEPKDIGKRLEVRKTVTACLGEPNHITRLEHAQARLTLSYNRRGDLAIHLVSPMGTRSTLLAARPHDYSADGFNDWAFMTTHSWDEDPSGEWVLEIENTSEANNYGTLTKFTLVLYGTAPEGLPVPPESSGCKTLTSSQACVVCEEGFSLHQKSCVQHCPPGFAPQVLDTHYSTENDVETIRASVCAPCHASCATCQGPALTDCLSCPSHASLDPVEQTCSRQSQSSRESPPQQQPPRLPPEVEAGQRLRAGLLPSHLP

inhibition, inactive:
Cc1ccc(NC(=O)C(=O)NCc2ccco2)c(C)c1 -25.7%, O=c1oc2ccccc2cc1-c1cn(-c2ccccc2)c(=S)[nH]1 -34.3%, O=C(CSc1nc2ccc([N+](=O)[O-])cc2[nH]1)c1ccc(Cl)cc1 -10.5%, O=C(Nc1ccccc1C(=O)N1CCOCC1)c1ccc(Cl)cc1 -16.3%, CC(C)Oc1ccccc1C(=O)NC(CO)C(=O)O (stereo not given) -21.8%, O=c1[nH][nH]c(C(F)(F)F)c1C=NCc1ccccc1Cl -7.43% [at 20 µM], O=C(NCCc1ccccn1)c1cc(-c2ccc(Cl)cc2)nc2ccccc12 -20.1%, CC(C)C(=O)NCc1cc(-c2ccc(Cl)cc2)no1 2.24%, NNc1nc2c(Cl)cccc2s1 -15.9%, O=C(Nc1nccs1)C1CCN(S(=O)(=O)c2ccc(Cl)c(C(F)(F)F)c2)CC1 -14.1% [at 20 µM], COc1ccc(C(=O)Nc2c(Cl)cc(Cl)cc2C(=O)N2CCC(C)CC2)cc1 -7.28%, CSCC[C@H](NC(=O)OC(C)(C)C)C(=O)N/N=C/c1cc2ccc(C)cc2nc1Cl -14.1%, COc1ccc([N+](=O)[O-])cc1NC(=O)COC(=O)/C=C/c1ccco1 -30.9%, O=C1C=C(c2ccc(Cl)cc2)C(=O)N1Nc1ccccc1 -9.42% [at 20 µM], CC(NC(=O)C(C)(C)C)C(c1cccs1)N1CCN(Cc2ccccc2)CC1 (stereo not given) -27.5%, CCOc1ccc(Oc2nc(C)cc(OC)n2)nn1 -13.8%, CN(C)c1ccc(/C=N/NC(=O)C(O)c2ccc(Br)cc2)cc1 (stereo not given) -19%, CCOCN(C(=O)Cn1c(C(C)O)nc2ccccc21)c1c(C)cccc1CC (stereo not given) -22.3% [at 20 µM], Cc1cccc(-n2c(SCC(=O)Nc3cccc(S(=O)(=O)NC4=NCCCCC4)c3)nc3ccccc3c2=O)c1C -12.8%, Cc1cc(C)n(-c2nnc(C)n2NC(=O)c2cccc(Cl)c2)n1 -15.9% [at 20 µM], Cc1ccc(-n2c(SCC(=O)N/N=C/C=C/c3ccccc3[N+](=O)[O-])nc3ccccc3c2=O)cc1 -14.5%, COc1ccc(O)c(C=Nc2cc(C)on2)c1 -25.7%, CSc1ccc(C#N)cc1NC(=O)c1ccc(Cl)cc1 -25.3% [at 20 µM], Cc1oc(-c2ccccc2Cl)[n+]([O-])c1C -9.84% [at 20 µM], Fc1ccccc1OCCCCn1cncn1 -28.7% [at 20 µM]
